Screening results deposited in PubChem BioAssay by National Center for Advancing Translational Sciences (NCATS).
HCMV antiviral = inhibitors of human cytomegalovirus. HFF cells, HCMV-luciferase reporter, 72 h; hits give low values. activity change, negative = inhibition, % at 57.5 µM. 4.5% of 410,000 active; in the data active = activity change below about -60%; inconclusive = no clear call, values can overlap the other calls; inactive = above about -39%
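Two compound doses tested in HFFs infected with HCMV-luciferase, MOI 1 PFU/cell, 72 h at 37C. Lysate luminescence read with OneGlo; data normalized against buffer-only and 10uM Salinomycin inhibitor controls.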
HCV inh = blocks hepatitis C virus | 3.4% of 340,000 active | Huh7.5.1 HCVcc-Cre infection, luciferase reporter, 44 h | Potency, µM (highest dose often 41.8 µM), without a hit: at the top dose activity change, negative = inhibition, hits mostly inhibitors | AID 651820; also: potency is read from the fitted curve at half-maximal effect
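Compounds are dispensed onto cells plated 4 h earlier at 1,000 per well, with HCVcc-Cre virus (about 0.5 moi) added next. Following 44 h of culture, luminescent signal is measured for 15 sec after 15 min with substrate at room temperature.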
Pf growth 48h = inhibits P. falciparum growth in the first generation, 48 h; P. falciparum luciferase growth in erythrocytes, 48 h; Potency, µM (top dose mostly 28.7 µM), for the others: at the highest dose activity change, negative = inhibition, actives largely listed as inhibitors; 5.9% of 310,000 active; AID 504832; also: potency is read from the fitted curve at half-maximal effect
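A one-generation exposure of luciferase-tagged malaria parasites in RPMI 1640/Albumax erythrocyte culture, 37 C and 5% CO2. Inhibition is inferred from decreased luminescence after adding detection reagent.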
Pf growth 96h = inhibits malaria parasite growth, 96 h. Potency, µM (doses to about 28.7 µM), for the others: at the top dose activity change, negative = inhibition, most hits filed as inhibitors. AID 504834. 6.9% of 320,000 active. P. falciparum luciferase reporter growth, 96 h; also: potency is read from the fitted curve at half-maximal effect
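P. falciparum expressing integrated firefly luciferase, in erythrocytes at 2% hematocrit, 0.05% parasitemia, incubated with compounds 96 h at 37 C, 5% CO2. Growth inhibition read as loss of luminescence; two-generation exposure targets delayed-death apicoplast inhibitors.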
The depositor's hits bear a star; i = inactive; u = inconclusive; x = not tested or not shown; [ ] = another dose, or the depositor's remark. This is a sample that favours compounds with a hit; in the whole collection about 13% have one here. Unless noted, calls follow the shape of the dose curve; as a rule, active = well fitted inhibition curve with a large enough effect; inconclusive = small, poorly fitted or top-dose-only effect, or another doubt; inactive = no such curve, though single readings can be large or run the other way. % is scaled to controls: 0 for no effect and ±100 for the full control effect.

SMILES | HCMV antiviral | HCV inh | Pf growth 48h | Pf growth 96h
Cc1ccc2c(c1)-c1onc(C(=O)N(C)c3cccc(C(F)(F)F)c3)c1CO2 | -22 | x | x | x
O=c1[nH]c(=O)n(Cc2ccccc2Cl)c(O)c1/C=C1/C=CC=N1 | -89* | -6% | 10%[5.75 µM] | 25%
Cc1ccc(C(C(=O)NC2CCCC2)N(C(=O)Cc2cccs2)c2ccc(C)c(C)c2)o1 (centres undefined) | -40 | u | 10µM* | 10µM*
COc1cc(NC(C)CCc2ccccc2)cc(OC)c1OC (centres undefined) | 34 | -4% | -22% | 3.7µM*
O=C(NC1CCCCC1)C(c1ccc(-c2ccccc2)cc1)n1c(=O)c(-c2ccco2)nc2ccccc21 (centres undefined) | 14 | x | x | x
COc1ccc(CN2C(=O)C(n3cccc3)c3ccccc32)cc1 (centres undefined) | 3 | x | x | x
CSc1nc2ccc3nc(NC(=O)c4ccc(C)cc4)sc3c2s1 | -8 | -9% | 24% | 46%
CCOC(=O)c1c(C)[nH]c(C(=O)COC(=O)/C=C/c2ccc(OC(F)F)cc2)c1C | -4 | 2% | u | 1%
CN(C)c1nc(N)nc(Nc2ccccc2C#N)n1 | -6 | -8% | -5% | 13µM*
Cc1ccsc1CN(C)C(=O)CN1C(=O)NC(c2ccccc2)(c2ccccc2)C1=O | u | 14% | 13µM* | 9.3µM*
O=C(NCc1ccccc1CN1CCCCC1)c1ccc(Cl)cc1N1CCCC1=O | -6 | 11% | u | u
Cc1ccccc1OCC(O)CN (centres undefined) | -21 | 18% | 16% | x
Cc1ccc(S(=O)(=O)NC2=C(N3CCN(c4ccccc4F)CC3)C(=O)c3ccccc3C2=O)cc1 | -29 | u | u | u
CCOc1ccc(-n2c(SCC(=O)N3CCCCC3)nc3c([nH]c4ccccc43)c2=O)cc1 | -2 | x | x | x
CCOC(=O)C1CSCCS(=O)(=O)N1Cc1ccccc1F (centres undefined) | -8 | x | x | x
COC(=O)c1ccc2c(c1)NC(=O)c1ccccc1S2 | 39 | 12% | -22% | -8%
CCN(CC)C(=O)CSc1nnc2nnc3cc(Cl)ccc3n12 | -28 | -16% | 4.7µM* | 7.4µM*
CCCn1c(CCC(=O)Nc2cc(Cl)c(OC)cc2OC)nc2cccnc21 | -19 | x | x | x
COc1ccccc1CNC(=O)C(=O)NCC1CCCO1 (centres undefined) | 18 | 5% | 54% | 5.9µM*
CC1CCN(S(=O)(=O)c2cc(C(=O)Nc3ccc(Br)cc3F)n(C)c2)CC1 | -13 | x | x | x
COc1ccccc1N1CCN(C(=O)c2ccc3c(c2)N(Cc2ccccc2)C(=O)c2ccccc2S3(=O)=O)CC1 | 5 | x | x | x
CCOC(=O)c1c(C)n(-c2ccc(C)cc2)c2ccc(OCC(O)CNCC3CCCO3)cc12 (centres undefined) | x | u | u | 3.3µM*
CN1C2CCC1/C(=C/c1cccn1C)C(=O)/C2=C\c1cccn1C | u | u | -17% | -2%
O=[N+]([O-])c1cccc(S(=O)(=O)Nc2ccc(Cc3ccncc3)cc2)c1 | 0 | u | u | u
O=C(CCc1ccc(S(=O)(=O)N2CCOCC2)cc1)N/N=C/c1cccc(O)c1 | 23 | 28% | u | 15µM*
SMILES | HCMV antiviral | HCV inh | Pf growth 48h | Pf growth 96h
Cc1nc(SCC(=O)Nc2ccc(S(=O)(=O)N3CCOCC3)cc2)c2c(C)c(C)sc2n1 | 32 | 7.1µM* | x | x
Cc1ccc(CN2CCCn3nc(C(=O)NCCc4cccc(C)c4)cc3C2=O)cc1 | 1 | x | x | x
CC1=C(C(=O)N(C(C)C)C(C)C)CC(CC(=O)NCC2CCCCC2)C(=O)N1Cc1ccc(C(C)(C)C)cc1 (centres undefined) | 61 | x | x | x
O=C(NC1CC1)C1CCN(c2ccc(S(=O)(=O)N3CCOCC3)cc2)CC1 | 27 | 18% | 4.1µM* | -5%
BrC(=C\c1ccccc1)/C=N/Nc1nc(N2CCOCC2)nc(N2CCOCC2)n1 | 32 | u | 7.4µM* | u
CCCn1c(C)cc(C(=O)COC(=O)c2cc(S(=O)(=O)NCC(C)C)c(Cl)cc2Cl)c1C | -7 | 10µM* | 5% | x
Cc1cc(C)cc(C(=O)N(C)C2CCCN(Cc3ccccc3F)C2)c1 (centres undefined) | 8 | 13µM* | u | u
CC(C)Nc1nc(-c2cccnc2)nc(-c2ccccc2)c1C#N | x | u | 8.3µM* | u
C=CCn1c(SC(C)C(N)=O)nc2sc(CC)cc2c1=O (centres undefined) | 26 | -5% | u | u
Cc1cc(=O)oc2c3c(cc(OCC(=O)NC4CC4)c12)OC(C)(C)CC3 | -3 | u | u | 15µM*
CCOC(=O)[C@]12Cc3ccccc3[C@H]1N(C(C)C)C(=O)c1cc(OC)ccc12 | -97* | x | x | x
Cc1ccc(Cn2ccsc2=NC(=O)COC(=O)c2ccc(NC(=O)CC#N)cc2)cc1 | -7 | u | 13µM* | 10µM*
CCOC(=O)c1c(NC(=O)CN2C(=O)NC3(CCCCC3)C2=O)sc(C)c1-c1ccc(C)cc1 | -17 | 8% | 15µM* | 9.3µM*
O=C(COc1ccccc1)NC1CCN(Cc2ccccc2)CC1 | 26 | 7% | u | 12%
Cc1cc(C)cc(C(=O)NC(=S)Nc2ccc3c(c2)OCCO3)c1 | -29 | u | 145% | 0.93µM*
Cc1ccc2c(CC(=O)Nc3ccc(S(=O)(=O)N4CCCCC4C)cc3)coc2c1 (centres undefined) | 0 | x | x | x
CCOc1ccc(NC(=O)CN(C)C(=O)c2ccc(COc3ccccc3)cc2)cc1OCC | -12 | u | u | 35%
c1nc2n(n1)C1=C(CCCC1)C1(CCCCC1)N2 | -21 | 18% | u | 2.6µM*
CCCSc1ccccc1C(=O)N1CCN(C(=O)c2ccco2)CC1 | -101* | 3% | -9% | 28%
CC(=O)C1=C(O)C(=O)N(Cc2ccccc2)C1c1ccc(F)cc1 (centres undefined) | -77* | 13% | x | 10%
COc1ccc(-n2c(SCC(=O)c3ccccc3)nc3c([nH]c4ccccc43)c2=O)cc1 | 14 | x | x | x
O=C(c1cnc2c(c1)COc1ccccc1-2)c1ccccc1O | -27 | x | x | x
O=C(Nc1cnc2ccccn2c1=O)c1ccc(F)cc1 | 56 | 15% | 172% | 13µM*
Cc1nn(Cc2ccccc2)c(Cl)c1/C=C/C(=O)OC(C)C(=O)N1CCCC1 (centres undefined) | -25 | -21% | 1.7µM* | 3.7µM*
COc1cc(NC(=O)C2CCCO2)c(OC)cc1Cl (centres undefined) | 4 | -22% | 1% | -21%
O=C(CCS(=O)(=O)Cc1ccccc1)Nc1ncc([N+](=O)[O-])s1 | -96* | u | 36% | -6%
CCOP(=O)(c1ccccc1)c1nc(-c2ccccc2C)oc1NCc1ccccc1 (centres undefined) | -2 | 5% | 12µM* | u
O=C(c1ccccc1Cc1ccccc1)N1CCN(S(=O)(=O)c2ccccc2)CC1 | 4 | 0% | -28% | u
